Screens as filed in PubChem BioAssay.
3T3 cytotox – kills NIH 3T3 cells. NIH 3T3 viability, CellTiter-Glo ATP luminescence, 48-72 h. Potency, µM (titrated, usually from 96.7 µM), without a hit: top-dose activity change, negative = cytotoxicity, usual class: inhibitors. actives 4.3% (n = 94,000); also: nearly all actives have a fitted effect of over 55% in size
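Cells were seeded at 400 per well, treated with pin-transferred compound, and kept 48 or 72 hr at 37 °C before CellTiter-Glo addition and luminescence imaging of cellular ATP.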
HEK293 tox – kills HEK 293 cells | HEK 293 viability, ATP luminescence (CellTiter-Glo), 48-72 h | Potency, µM (top dose mostly 115 µM), inactives show at the top dose activity change, negative = cytotoxicity, actives largely listed as inhibitors | actives 6.6% (n = 94,000) | AID 1345083; also: nearly all actives have a fitted effect of over 60% in size
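ATP-coupled CellTiter-Glo luminescence served as viability read-out, recorded 10 min after reagent addition at room temperature. HEK 293 cells, 250 cells/well, had been incubated with pintool-transferred compound for 48 or 72 hr at 37 degree Celsius.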
FLuc inh – blocks purified firefly luciferase enzyme activity. P08659. purified P. pyralis luciferase, luminescence, biochemical. Potency, µM (series often up to 115 µM), hits mostly inhibitors. actives 2.5% (n = 76,000). AID 1347043; also: nearly all actives have a fitted effect of over 65% in size
Target sequence (P08659 whole entry, looked up): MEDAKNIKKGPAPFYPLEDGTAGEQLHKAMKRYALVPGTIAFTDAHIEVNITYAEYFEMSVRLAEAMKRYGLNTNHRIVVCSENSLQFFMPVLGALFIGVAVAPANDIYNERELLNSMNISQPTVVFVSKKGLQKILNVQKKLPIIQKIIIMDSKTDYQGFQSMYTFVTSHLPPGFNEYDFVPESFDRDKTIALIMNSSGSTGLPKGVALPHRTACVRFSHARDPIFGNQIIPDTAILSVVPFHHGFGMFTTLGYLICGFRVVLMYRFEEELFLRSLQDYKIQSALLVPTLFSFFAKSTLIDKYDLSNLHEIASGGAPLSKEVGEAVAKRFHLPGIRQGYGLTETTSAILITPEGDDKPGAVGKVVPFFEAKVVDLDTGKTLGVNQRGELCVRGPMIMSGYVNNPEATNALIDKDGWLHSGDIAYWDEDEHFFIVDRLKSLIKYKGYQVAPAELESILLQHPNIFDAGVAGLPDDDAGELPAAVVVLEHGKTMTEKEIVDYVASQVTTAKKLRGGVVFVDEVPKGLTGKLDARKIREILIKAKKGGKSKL
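Purified 10nM P. pyralis luciferase with 10uM D-luciferin and 10uM ATP in 50mM Tris acetate pH 7.5, 10mM Mg acetate, 0.01% Tween-20, 0.05% BSA. qHTS titration; luminescence read by CCD imager.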
NPR1 antag – blocks ANP-stimulated signaling of human Npr1 receptor; HEK293 hNpr1 GloSensor cGMP, ANP-stimulated luminescence; actives 1.6% (n = 76,000); Potency, µM (doses to about 46.3 µM), for inactives: at the top dose activity change, negative = inhibition, most hits filed as inhibitors; AID 1347048; P16066; calls by dose curve; also: nearly all actives have a fitted effect of over 60% in size
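HEK293 cells stably expressing human Npr1 and cGMP GloSensor pGS-40F, loaded 2 h with 2% GloSensor reagent, given compound 30 min at room temperature. Luminescence read before and 20 min after 0.1 nM hNppA.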
Starred values were filed as active, the others as inactive; i = inactive; ? = inconclusive; / = no result given; ! = not confirmed by another sample; [ ] = remark or other dose. Compounds with a hit are over-represented: about 11% of the library has one in this group of screens. Unless noted, calls follow the shape of the dose curve; as a rule, active = well fitted curve in the direction sought with a large enough effect; inconclusive = small, poorly fitted or top-dose-only effect, or another doubt; inactive = no such curve, though single readings can be large; an effect the other way counts as inactive or inconclusive. % is scaled to controls: 0 for no effect and ±100 for the full control effect; potency is read from the fitted curve at half-maximal effect.

SMILES	3T3 cytotox	HEK293 tox	FLuc inh	NPR1 antag
O=C(c1ccc(F)cc1)N1CCN(C(=O)c2nc3cccnc3n(Cc3ccccc3)c2=O)CC1	-9.5%	-7.4%	/	/
COCC1CN(Cc2cccc(C(F)(F)F)c2)CC12CCNCC2 (configuration not stated)	?	89.1µM*	i	1.5%
CNC(=O)c1cc(C2CC2)nc2c1c(C1CCCN(C(=O)c3ccccc3C)C1)nn2C (configuration not stated)	-14.6%	-16.3%	/	/
Cn1cc(-c2cnc3[nH]cc(CC(=O)NCc4ccncc4)c3c2)cn1	?	-10.0%[172 µM]	i	0.2%[70.6 µM]
O=C(Cc1cccc(Cl)c1)N1CCN(c2nccc(Nc3ccccc3Cl)n2)CC1	14.1µM*	35.5µM*	/	/
O=C(NCCc1ccc(Cl)cc1)c1nc2cccnc2n(C2CC2)c1=O	-27.7%	-26.0%	/	/
O=C(c1ccccc1F)N1CCC2(CC1)CC(=O)N(c1ccccc1)c1ccccc1O2	?	79.4µM*	i	21.2%
COc1ccc(-n2c(=O)c3c(n2Cc2ccccc2)CN(Cc2c[nH]c4ccccc24)CC3)cc1	?	?	i	-17.5%
O=C1CC(c2ccccc2)N(C(=O)CNC(=O)c2cc3ccccc3[nH]2)CCCCCCN1 (configuration not stated)	-1.9%	?	i	-3.3%
CC1(COCC2CC2)COc2ccc(C(=O)NCc3ccccc3)cc2N1 (configuration not stated)	?	?	i	-7.3%[70.6 µM]
CN(C)C(=O)N1CCC(C(=O)N2CCCC2c2nc3ccncc3[nH]2)CC1 (configuration not stated)	-6.0%	-2.9%	/	/
O=C(c1ccc(C(F)(F)F)cc1)N1CCCN(c2ccc3nnc(C4CC4)n3n2)CC1	-29.8%	-7.2%	/	/
O=C1CCCCCN1C1CCN(Cc2cccc3ccccc23)CC1	79.4µM*	79.4µM*	i	2.1%[70.6 µM]
C1CC(COCCc2noc(C3CNC3)n2)CCO1	12.6µM*	7.94µM*	i	-26.2%
O=C(NCC1CC1)C1CCc2nnc(-c3cccc(C(F)(F)F)c3)n21 (configuration not stated)	-9.8%[138 µM]	-22.7%[172 µM]	/	/
Cc1ccccc1CNC(=O)C1(c2ccc(NS(C)(=O)=O)cc2)CCCCC1	28.2µM*	-28.9%	i	-1.4%
Cc1nn(-c2ccccc2)c2c1C(C1CC1)N(C1CCN(Cc3ccccc3C(F)(F)F)CC1)C2=O (configuration not stated)	-14.5%	-16.5%	/	/
Cc1ccc(NC(=O)N2CCCC(c3noc(COc4ccccc4)n3)C2)c(C)c1 (configuration not stated)	?	?	?	12.6µM*
O=C(c1ccc(Cl)cc1)N1CCC2(CC1)Cc1ccccc1NC2=O	28.2µM*!	?	i	1.8%
CC1(C(=O)NC2CCOCC2)CCc2cnc(Nc3ccccc3)nc21 (configuration not stated)	?	100µM*	i	-0.3%[70.6 µM]
CCOc1nccn2c(-c3ccc(CN4CCNC(=O)C4)cc3)cnc12	?	-2.3%[172 µM]	i	4.7%[70.6 µM]
Cc1ccc(-c2cccc(CN3CCCC3C(=O)N3CCCC(C)C3)c2)cc1Cl (configuration not stated)	31.6µM*	?	/	/
COc1ccc2nc(C[C@@H]3C[C@@H](C(C)C)[C@H](CNCc4ccc(NC(C)=O)cc4)C=C3C)[nH]c2c1	39.8µM*	?	i	-14.8%
O=C(NC1CCCCCC1)c1nc2sccn2c1-c1ccc(F)cc1	?	-34.5%[172 µM]	/	/
O=C(Cc1ccccc1)N1CCC2(Cc3ccccc3NC2=O)C1 (configuration not stated)	-24.3%[138 µM]	100µM*	i	-5.1%[70.6 µM]
SMILES	3T3 cytotox	HEK293 tox	FLuc inh	NPR1 antag
O=C(C[C@@H]1CCNC[C@@H]1Cc1cc(-c2ccc(F)cc2)on1)NCc1ccc2c(c1)OCO2	?	?	i	-0.4%
COc1ccc(C(=O)N2CCCC2c2nn(C)c(=O)n2Cc2ccccc2)cc1F (configuration not stated)	3.2%	i	/	/
Cc1ccccc1N(C)C1CN([S+](=O)([O-])c2cccs2)C1	?	79.4µM*	i	-7.0%[70.6 µM]
Cc1nnc2ccc(N3CCC(NC(=O)Nc4ccc(Cl)cc4)C3)nn12 (configuration not stated)	-23.8%	?	/	/
CC(C)CNC(=O)c1cc(-c2ccccc2F)cc2c1OCCN2Cc1cccnc1	44.7µM*	50.1µM*	i	-23.9%[70.6 µM]
Cc1noc2c(NC(C)C)cc(-c3cccc(C(F)(F)F)c3)nc12	?	100µM*	i	-2.6%[70.6 µM]
COc1cc(OC)cc(C(=O)N2CCC(c3n[nH]c(=O)n3Cc3ccc(F)cc3)CC2)c1	17.8µM*	0.6%	i	0.0%
O=C1c2c(nc(COc3cccc(Cl)c3)n2Cc2ccccc2)NCCN1CCOc1ccccc1	17.8µM*	?	i	-17.3%
CN(C)C(=O)c1ccc2nc(-c3cccnc3)oc2c1	-7.4%[138 µM]	1.7%[172 µM]	/	/
Cc1cc(F)ccc1OC1CN(Cc2ccc(N(C)C)cc2)C1	?	79.4µM*	i	-0.1%[70.6 µM]
Cc1ccc(Nc2ccnc(N3CCCN(C(=O)Cc4cccc(Cl)c4)C3)n2)cc1	28.2µM*	12.6µM*	/	/
Cc1ccc(S(=O)(=O)Nc2ccc(C)n(CC(=O)NC(C)c3ccccc3)c2=O)cc1 (configuration not stated)	i	8.0%	i	-1.5%
O=C([C@@H]1C[C@H](F)CN1C(=O)Nc1cccc(C(F)(F)F)c1)N1CCc2ccccc2C1	22.4µM*	31.6µM*	i	0.1%
C#CCNC(=O)c1cc(C(C)(C)C)c2cccn2n1	-16.0%[138 µM]	-29.9%[172 µM]	/	/
CN1CC(=O)N(C2CCC2)Cc2c(NC3CC3)ncnc21	-15.0%[138 µM]	-3.3%[172 µM]	/	/
Cc1ccc(OCC(=O)NCCC2CCN(C(=O)Nc3ccc(F)cc3)CC2)cc1	-19.0%	-11.1%	i	-13.0%
O=C(NCC1CCCCC1)C1CCN(C(=O)c2ccc(-c3cncnc3)cc2)CC1	?	-22.1%	/	/
CC(=O)N1CCN(Cc2ccc(-c3cnc4c(OCc5ccccc5)nccn34)cc2)CC1	31.6µM*	39.8µM*	?	-87.6%
COc1ccccc1C(=O)NC1CCN(c2ccc3nnc(C)n3n2)CC1	-11.0%	-1.2%	/	/
O=C(NCC1CCN(c2cc(-c3ccc(F)cc3)[nH]n2)CC1)c1ccc2nc[nH]c2c1	?	?	?	-8.5%
O=C(Nc1cccc(F)c1)c1cc2n(n1)CC(c1ccc(Br)cc1)OC2 (configuration not stated)	?	?	?	-26.1%
COc1ccc(-c2onc(C)c2C(=O)NCCc2cccs2)cc1	-31.3%	35.5µM*	i	-14.0%
COc1cccc(C(=O)N2CCC(c3n[nH]c(=O)n3Cc3ccc(F)cc3)CC2)c1	?	-6.8%	i	1.9%
O=C1[C@@H]2C[C@@H](CN2Cc2cnc3ccccc3c2)Oc2ccccc2N1Cc1ccccc1	?	50.1µM*	i	-19.4%
